Assay [1] has as its system Wnt5a (protein binding on small-molecule microarray). The assay is described as follows: small molecules binding Wnt5a protein – biophysical, small-molecule microarray, 635/667 nm fluorescence, primary screen (AID 1142).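 Note: fluorescence read at 667 nm with signal to noise per printed feature.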 Conditions: 635 nm fluorescence, higher = more signal.
Assay [2] can be described thus: ATP-based viability of Huh7 replicon cells – cell-based, CellTiter-Glo luminescence, basal, 48 h, cytotoxicity control for HCV replication inhibitor project, primary screen (AID 1143).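 Note: Huh7 hepatoma cells carrying a hepatitis C replication reporter with no stimulus; test concentration not given here.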 Conditions: higher = more signal, called active from +8 up or from −8 down.
A short description of assay [3]: Pseudomonas biofilm growth suppression – PAO1 strain, BacTiter-Glo luminescence, LB-PBS, primary screen (AID 1144). Particulars: P. aeruginosa PAO1 biofilm, 12 h, higher = more signal.
The nature of assay [4]: basal CRE-LacZ reporter activity in PC12 – cell-based, unstimulated, primary screen (AID 1145). Particulars: no forskolin, luminescence, 4.5 h, higher = more signal, called active from +8 up or from −8 down.
Assay [5] in a line: forskolin-driven CRE-LacZ activity in PC12 – cell-based, CRE-LacZ reporter, forskolin-stimulated, primary screen (AID 1146).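 Note: PC12 cells with 6xCRE LacZ reporter stimulated by forskolin 10 µM; beta-galactosidase reporter signal reflecting CREB driven transcription.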 Conditions: luminescence, 4.5 h, higher = more signal, called active from +8 up or from −8 down.
For assay [6], the target named is Streptavidin (Streptomyces avidinii) (UniProt P22629). The assay is described as follows: compounds binding control protein streptavidin – biophysical, small-molecule microarray, 635/667 nm fluorescence, artefact control for SMM compound annotation, primary screen (AID 1147).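 Note: signal reflects streptavidin binding to arrayed compounds as a control protein.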 Conditions: higher = more signal.
Assay [7] is described as follows: probe aInhba binding on compound microarray – biochemical, small-molecule microarray, 635/667 nm fluorescence, primary screen (AID 1148).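 Note: score merges 667nm spot fluorescence with signal-to-noise for antibody binding to printed compounds.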 Conditions: higher = more signal.
In assay [8] the target is Torsin-1A (Homo sapiens) (UniProt O14656). Description: TOR1A wild-type binding on microarray – cell lysate, small-molecule microarray, lysate, 635/667 nm, primary screen (AID 1149). Conditions: COS7 hTOR1A-WT lysate, 635 nm fluorescence, higher = more signal.
The target is the same in assay [9]. The assay is described as follows: torsin A mutant lysate binding on microarrays – cell lysate, small-molecule microarray, COS7 lysate, 635/667 nm fluorescence, primary screen (AID 1150).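 Note: score pools 667 nm emission and signal to noise measuring lysate protein binding.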 Conditions: COS7 hTOR1A mutant lysate, 635 nm fluorescence, higher = more signal.
The subject of assay [10] is Sonic hedgehog protein (Shh). Description: Sonic hedgehog microarray binding compounds – biochemical, small-molecule microarray, 635/667 nm fluorescence, primary screen (AID 1151).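 Note: Shh protein binding to compounds spotted on small-molecule microarray slides; score combines spot fluorescence intensity with signal-to-noise across triplicate slides.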 Conditions: 635 nm fluorescence, higher = more signal.
Assay [11] can be described thus: optical density shifts of acrAB sulA E. coli – strain DRC41, OD650, 48 h, E. coli filamentation inducer project, primary screen (AID 1152).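 Note: E. coli MC1000 strain DRC41 lacking acrAB efflux pump and sulA.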 Particulars: higher = more signal, called active from +8 up or from −8 down.
The nature of assay [12]: probe aLefty1 binding on compound microarray – biochemical, small-molecule microarray, 635/667 nm fluorescence, primary screen (AID 1153).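 Note: score merges spot fluorescence with signal-to-noise ratio from the scanned slide images.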 Particulars: higher = more signal.
Assay [13] in a line: plasmodial surface anion channel blockers, osmotic lysis – cell-based, P. falciparum Indochina, OD700, 1 h, primary screen (AID 1154). Conditions: P. falciparum Indochina infected RBC osmotic lysis, higher = more signal, called active from +8 up or from −8 down.
Assay [14] in a line: plasmodial surface anion channel blockers, osmotic lysis – cell-based, P. falciparum Indochina, OD700, 2 h, primary screen (AID 1155).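 Note: lysis reports solute entry through the parasite surface anion channel PSAC.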 Particulars: P. falciparum Indochina infected erythrocytes, higher = more signal, called active from +8 up or from −8 down.
Assay [15] in a line: changes in parasitized red cell lysis, either direction – P. falciparum Indochina, OD700, 3 h, PSAC antagonist project, primary screen (AID 1156). Conditions: P. falciparum-infected erythrocytes, osmotic lysis, higher = more signal, called active from +8 up or from −8 down.
Assay [16] in a line: plasmodial surface anion channel blockers, osmotic lysis – cell-based, P. falciparum Indochina, OD700, 18 h, primary screen (AID 1157). Conditions: P. falciparum Indochina infected erythrocytes, osmotic lysis OD700, 18 h; higher = more signal, called active from +8 up or from −8 down.
The nature of assay [17]: S6 kinase pathway phospho-S6 level changes – cell-based, A549, cytoblot, luminescence, serum-stimulated, primary screen (AID 1158).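 Note: serum-stimulated A549 lung adenocarcinoma cells; signal is phosphorylated S6 detected by cytoblot immunostaining with HRP secondary.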 Particulars: 5 h, higher = more signal.
The target of assay [18] is NADPH oxidase 2 (Homo sapiens) (UniProt P04839). The assay is described as follows: compounds shifting NOX2 Amplex Red fluorescence – cell-based, HEK293-NOX2, PMA-stimulated, NOX inhibitor project, primary screen (AID 1159). Note: test concentration not given here. Particulars: 45 min, higher = more signal, called active from +8 up or from −8 down.
The target of assay [19] is NADPH oxidase 4 (Homo sapiens) (UniProt Q9NPH5). Description: compounds shifting NOX4 Amplex Red fluorescence – cell-based, HEK293-NOX4, tetracycline-induced, NOX inhibitor project, primary screen (AID 1160). Particulars: HEK293-NOX4, Amplex Red H2O2 fluorescence, 45 min; higher = more signal, called active from +8 up or from −8 down.
Assay [20] concerns the target NADPH oxidase 5 (Homo sapiens) (UniProt Q96PH1). Description: compounds shifting NOX5 Amplex Red fluorescence – cell-based, HEK293-NOX5, NOX inhibitor project, primary screen (AID 1161). Particulars: HEK293-NOX5, ionomycin, 45 min, higher = more signal.

The source made the active and inactive calls. Unless noted, the rule behind the calls is not given here.

Chain of NADPH oxidase 4 (Homo sapiens) (Q9NPH5 whole entry, looked up): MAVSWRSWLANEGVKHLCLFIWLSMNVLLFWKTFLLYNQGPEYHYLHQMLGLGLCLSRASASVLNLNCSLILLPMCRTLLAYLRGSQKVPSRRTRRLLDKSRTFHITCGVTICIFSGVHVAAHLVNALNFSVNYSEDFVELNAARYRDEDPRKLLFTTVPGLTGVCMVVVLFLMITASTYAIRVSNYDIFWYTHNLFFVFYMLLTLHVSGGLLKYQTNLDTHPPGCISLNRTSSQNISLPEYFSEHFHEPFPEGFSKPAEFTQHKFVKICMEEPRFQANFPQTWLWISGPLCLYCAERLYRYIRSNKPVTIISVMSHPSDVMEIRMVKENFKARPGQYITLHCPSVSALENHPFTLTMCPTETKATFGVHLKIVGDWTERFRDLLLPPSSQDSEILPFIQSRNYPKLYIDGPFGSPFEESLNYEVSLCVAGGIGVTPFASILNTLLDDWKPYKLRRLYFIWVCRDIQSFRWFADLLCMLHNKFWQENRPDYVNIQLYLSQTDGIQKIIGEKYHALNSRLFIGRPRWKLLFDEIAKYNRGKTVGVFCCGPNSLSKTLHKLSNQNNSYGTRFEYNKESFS
Chain of Streptavidin (Streptomyces avidinii) (P22629 whole entry, looked up): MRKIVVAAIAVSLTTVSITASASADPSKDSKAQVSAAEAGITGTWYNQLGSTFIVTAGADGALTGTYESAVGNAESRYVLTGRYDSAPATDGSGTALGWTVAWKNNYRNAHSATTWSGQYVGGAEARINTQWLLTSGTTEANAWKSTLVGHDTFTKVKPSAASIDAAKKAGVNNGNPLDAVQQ
Chain of NADPH oxidase 2 (Homo sapiens) (P04839 whole entry, looked up): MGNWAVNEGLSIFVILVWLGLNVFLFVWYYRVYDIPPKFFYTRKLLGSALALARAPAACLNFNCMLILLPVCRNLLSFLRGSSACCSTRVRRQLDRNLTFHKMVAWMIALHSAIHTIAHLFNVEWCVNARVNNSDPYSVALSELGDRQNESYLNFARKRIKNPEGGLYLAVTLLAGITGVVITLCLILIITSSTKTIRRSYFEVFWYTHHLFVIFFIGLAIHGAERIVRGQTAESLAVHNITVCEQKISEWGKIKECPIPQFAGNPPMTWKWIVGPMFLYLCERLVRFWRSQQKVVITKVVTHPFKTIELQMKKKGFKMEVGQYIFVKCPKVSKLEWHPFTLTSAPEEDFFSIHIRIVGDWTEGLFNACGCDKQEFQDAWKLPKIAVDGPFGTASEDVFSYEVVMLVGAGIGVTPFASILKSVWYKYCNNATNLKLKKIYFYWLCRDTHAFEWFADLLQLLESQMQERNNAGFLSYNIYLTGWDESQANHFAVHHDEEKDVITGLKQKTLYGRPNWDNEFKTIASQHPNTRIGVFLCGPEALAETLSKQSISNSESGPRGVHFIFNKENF
Chain of Torsin-1A (Homo sapiens) (O14656 whole entry, looked up): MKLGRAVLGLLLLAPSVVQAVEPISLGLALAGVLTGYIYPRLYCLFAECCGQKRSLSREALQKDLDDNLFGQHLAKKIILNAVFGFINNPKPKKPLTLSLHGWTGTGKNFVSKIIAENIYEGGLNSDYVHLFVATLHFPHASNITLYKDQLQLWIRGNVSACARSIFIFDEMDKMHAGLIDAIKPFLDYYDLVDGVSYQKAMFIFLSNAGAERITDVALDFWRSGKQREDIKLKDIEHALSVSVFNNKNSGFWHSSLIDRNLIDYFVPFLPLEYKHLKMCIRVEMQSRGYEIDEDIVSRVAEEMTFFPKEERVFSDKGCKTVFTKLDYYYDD
Chain of NADPH oxidase 5 (Homo sapiens) (Q96PH1 whole entry, looked up): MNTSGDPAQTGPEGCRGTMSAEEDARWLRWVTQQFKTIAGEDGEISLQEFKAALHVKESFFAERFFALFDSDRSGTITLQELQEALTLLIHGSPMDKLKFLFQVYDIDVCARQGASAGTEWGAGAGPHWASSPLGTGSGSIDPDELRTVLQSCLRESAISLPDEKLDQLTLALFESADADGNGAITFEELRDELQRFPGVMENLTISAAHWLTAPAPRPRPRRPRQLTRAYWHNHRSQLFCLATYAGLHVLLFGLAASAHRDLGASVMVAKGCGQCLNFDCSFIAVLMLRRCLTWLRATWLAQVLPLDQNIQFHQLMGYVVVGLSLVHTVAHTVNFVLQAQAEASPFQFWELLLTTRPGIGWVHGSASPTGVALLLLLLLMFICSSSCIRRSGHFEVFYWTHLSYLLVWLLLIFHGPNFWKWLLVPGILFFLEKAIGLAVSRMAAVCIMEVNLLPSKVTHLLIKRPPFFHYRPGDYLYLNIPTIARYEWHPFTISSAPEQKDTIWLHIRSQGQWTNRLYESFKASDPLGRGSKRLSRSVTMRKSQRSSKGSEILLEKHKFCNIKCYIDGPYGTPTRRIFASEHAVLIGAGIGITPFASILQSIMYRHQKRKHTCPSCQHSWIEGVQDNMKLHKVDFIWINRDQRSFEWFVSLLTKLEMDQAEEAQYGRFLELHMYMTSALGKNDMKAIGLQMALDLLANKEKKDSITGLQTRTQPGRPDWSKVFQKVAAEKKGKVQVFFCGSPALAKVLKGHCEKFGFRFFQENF

As to `Cc1c(NC(=O)/C(C#N)=C/c2ccc(Cl)cc2)c(=O)n(-c2ccccc2)n1C`, the composite z-score in assay [1] is -0.159; in assay [6], 1.33; in assay [7], -0.0259; with Torsin-1A (Homo sapiens) [8] it was 0.34; with Torsin-1A (Homo sapiens) [9], 0.407; in assay [10], -0.217. The compound also had a composite z-score in assay [12] of 0.0042. Moreover, the z-score in assay [2] was -1.62 (inactive); in assay [3], -1.04 (inactive); in assay [4] it was -0.374 (inactive); in [5], -1.64 (inactive); in [11] it was 0.764 (inactive); in assay [13] it was 6.41 (inactive). Moreover, the z-score is -0.238 (inactive) in assay [14]; -0.597 (inactive) in assay [15]; -1.44 (inactive) in [16]; 0.776 in assay [17]; -2.29 (inactive) in [18]; -0.376 (inactive) in assay [19]. The z-score in [20] worked out at 1.22.
In the case of `C[C@H]1C2[C@H](Cc3ccccc3)NC(=O)[C@]23C(=O)NCC(=O)N2CCC[C@H]2C(=O)NC/C=C\C/C=C/C3[C@@H]2O[C@]12C` (stereo not given in full), the composite z-score in assay [1] was 0.0076; in assay [6] it was -0.744; in assay [7], -0.018; with Torsin-1A (Homo sapiens) [8] it was -0.266; in the assay with Torsin-1A (Homo sapiens) [9], -0.618; in assay [10], 1.2. In [12], this compound registered a composite z-score of -0.193. In addition, the z-score in [2] is 0.493 (inactive); in [3], 0.716 (inactive); in assay [4], 0.495 (inactive); in [5] it was -0.294 (inactive); in assay [11], 0.822 (inactive); in assay [13], -0.0865 (inactive). Besides, the z-score is -0.387 (inactive) in assay [14]; -0.62 (inactive) in assay [15]; -0.113 (inactive) in assay [16]; 0.255 in assay [17]; 0.212 (inactive) in [18]; 1.07 (inactive) in [19]. Further, the z-score in [20] is 0.649.
On to `COCCOC(=O)N1C(=O)[C@@]2(c3cc(C#Cc4ccc(OC)cc4)ccc31)[C@H](C(=O)N1CCCCCCC1)[C@H]1C(=O)O[C@H](c3ccccc3)[C@H](c3ccccc3)N1[C@@H]2c1ccccc1OCCO`, for which the composite z-score is 1.15 in [1]; 1.53 in [6]; 1.59 in assay [7]; 1.43 in the assay with Torsin-1A (Homo sapiens) [8]; 1.18 with Torsin-1A (Homo sapiens) [9]; 1.9 in assay [10]. In assay [12], the composite z-score amounted to 2.74. In addition, the z-score was -0.751 (inactive) in assay [2]; -1.4 (inactive) in assay [3]; -1.42 (inactive) in [4]; 0.323 (inactive) in [5]; 0.0696 (inactive) in assay [11]; 0.688 (inactive) in assay [13]. Further, the z-score in assay [14] is 1.36 (inactive); in [15] it was 0.286 (inactive); in assay [16], 1.07 (inactive); in [17], -0.17; in assay [18], 0.0983 (inactive); in assay [19] it was -0.0381 (inactive). In addition, the z-score in assay [20] came out at 0.724.
In the case of `O=C(NCC(F)(F)F)[C@@H]1c2ccccc2C(=O)N(CC23CC4CC(CC(C4)C2)C3)[C@H]1c1ccc(CO)cc1`, the composite z-score in assay [1] is 0.41; in [6] it was -0.169; in assay [7] it was 0.038; with Torsin-1A (Homo sapiens) [8], 0.11; in the assay with Torsin-1A (Homo sapiens) [9], 0.438; in assay [10] it was 1.62. In addition, in [12], the composite z-score worked out at 0.0585. Further, the z-score in assay [2] is -3.88 (inactive); in assay [3], -2.52 (inactive); in assay [4], -0.412 (inactive); in assay [5] it was -1.46 (inactive); in [11], 1.17 (inactive); in assay [13] it was 0.75 (inactive). The z-score in [14] is -0.399 (inactive); in assay [15] it was -0.2 (inactive); in assay [16], -0.264 (inactive); in assay [17], 3.83; in assay [18], 0.49 (inactive); in assay [19], -0.0154 (inactive). For the same compound, the z-score in assay [20] is 0.19.
For `CC#CCO[Si](C#CCCCCCC)(C(C)C)C(C)C`, the composite z-score in assay [1] is -1.15; in assay [6], -2.45; in assay [7], -0.288; with Torsin-1A (Homo sapiens) [8], -1.46; in the assay with Torsin-1A (Homo sapiens) [9], -1.03; in [10], -1.62. Also, in assay [12], the composite z-score was -0.0501. Moreover, the z-score in assay [2] was -1.03 (inactive); in assay [3] it was -1.06 (inactive); in assay [4], -0.374 (inactive); in assay [5], 2.09 (inactive); in assay [11] it was 0.323 (inactive); in [13], 0.0926 (inactive). The z-score in assay [14] was -0.607 (inactive); in [15] it was -1.09 (inactive); in assay [16] it was 0.283 (inactive); in [17], 0.393; in assay [18] it was -1.27 (inactive); in [19], -0.681 (inactive). The z-score in [20] was -3.5.
